Structures are written as SMILES. For some of these results: Potency and affinity values are given separately.

The record followed here is ChEMBL document CHEMBL3988442, “University of Dundee, Small-Polar-MMV Screening Library” (2021).

What all share (set-up): scale not given: direction of the effect not stated beside the values
For test [1], the target named is Protein translocase subunit SecA (Escherichia coli (strain K12)) (UniProt P10408). Put plainly: Assay to Identify E. coli SecA ATPase Inhibitors. It is filed as functional. The conditions noted are these: 30 µM.
Protein translocase subunit SecA (Escherichia coli (strain K12)), sequence (P10408 whole entry): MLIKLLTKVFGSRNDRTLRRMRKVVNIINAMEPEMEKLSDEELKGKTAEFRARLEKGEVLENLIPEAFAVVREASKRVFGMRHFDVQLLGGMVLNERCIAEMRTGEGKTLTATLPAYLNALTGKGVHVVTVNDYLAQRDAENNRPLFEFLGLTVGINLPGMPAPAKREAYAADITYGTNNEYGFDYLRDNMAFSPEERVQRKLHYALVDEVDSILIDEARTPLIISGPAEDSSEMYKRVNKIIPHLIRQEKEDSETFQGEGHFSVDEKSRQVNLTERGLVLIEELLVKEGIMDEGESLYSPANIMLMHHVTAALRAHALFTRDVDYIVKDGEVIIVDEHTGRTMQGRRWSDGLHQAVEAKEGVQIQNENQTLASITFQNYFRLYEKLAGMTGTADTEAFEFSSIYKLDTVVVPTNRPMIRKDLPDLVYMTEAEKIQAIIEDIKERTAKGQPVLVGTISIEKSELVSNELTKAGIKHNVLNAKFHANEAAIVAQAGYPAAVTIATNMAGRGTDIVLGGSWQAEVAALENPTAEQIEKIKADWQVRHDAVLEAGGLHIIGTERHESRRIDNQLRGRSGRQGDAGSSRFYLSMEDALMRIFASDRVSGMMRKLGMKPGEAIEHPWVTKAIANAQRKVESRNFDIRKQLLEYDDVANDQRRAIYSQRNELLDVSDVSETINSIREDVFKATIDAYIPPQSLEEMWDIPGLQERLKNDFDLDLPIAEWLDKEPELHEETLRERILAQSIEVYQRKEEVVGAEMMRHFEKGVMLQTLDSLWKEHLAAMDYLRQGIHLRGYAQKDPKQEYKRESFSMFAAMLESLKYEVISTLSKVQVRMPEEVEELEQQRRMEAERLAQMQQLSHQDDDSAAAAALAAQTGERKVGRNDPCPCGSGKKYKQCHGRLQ
Test [2] addresses T1, Ubiquitin-activating enzyme e1, putative (Leishmania donovani (strain BPK282A1)) (UniProt E9BSI1).
T1 sequence (whole entry): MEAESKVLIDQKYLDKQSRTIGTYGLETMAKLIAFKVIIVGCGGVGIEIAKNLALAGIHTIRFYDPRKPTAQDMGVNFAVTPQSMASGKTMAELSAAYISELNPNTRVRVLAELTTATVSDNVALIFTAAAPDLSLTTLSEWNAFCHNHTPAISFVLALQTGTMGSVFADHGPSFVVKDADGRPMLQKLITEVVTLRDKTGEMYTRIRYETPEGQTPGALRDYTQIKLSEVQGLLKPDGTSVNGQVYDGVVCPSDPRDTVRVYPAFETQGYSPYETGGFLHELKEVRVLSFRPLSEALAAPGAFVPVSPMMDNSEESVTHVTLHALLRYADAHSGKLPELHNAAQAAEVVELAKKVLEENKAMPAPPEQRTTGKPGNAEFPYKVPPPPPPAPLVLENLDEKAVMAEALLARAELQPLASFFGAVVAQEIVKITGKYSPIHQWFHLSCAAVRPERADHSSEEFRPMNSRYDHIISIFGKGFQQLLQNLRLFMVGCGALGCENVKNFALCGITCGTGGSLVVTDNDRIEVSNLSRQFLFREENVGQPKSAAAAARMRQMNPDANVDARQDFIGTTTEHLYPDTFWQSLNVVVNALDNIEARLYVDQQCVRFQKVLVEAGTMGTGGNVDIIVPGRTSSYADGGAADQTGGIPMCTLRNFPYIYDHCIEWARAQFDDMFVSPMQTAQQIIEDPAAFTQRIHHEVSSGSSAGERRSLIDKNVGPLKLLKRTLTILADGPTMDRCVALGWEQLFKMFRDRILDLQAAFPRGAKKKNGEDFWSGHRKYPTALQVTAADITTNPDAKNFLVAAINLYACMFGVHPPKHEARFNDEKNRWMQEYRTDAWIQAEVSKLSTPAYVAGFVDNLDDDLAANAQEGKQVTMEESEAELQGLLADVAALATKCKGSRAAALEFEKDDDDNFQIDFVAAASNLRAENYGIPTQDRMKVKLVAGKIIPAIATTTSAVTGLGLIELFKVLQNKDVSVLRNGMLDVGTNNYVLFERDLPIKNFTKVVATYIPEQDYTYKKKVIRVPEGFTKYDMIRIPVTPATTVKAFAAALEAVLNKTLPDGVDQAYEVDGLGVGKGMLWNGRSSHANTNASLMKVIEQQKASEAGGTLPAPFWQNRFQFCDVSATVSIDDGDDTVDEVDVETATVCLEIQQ
The test is described as follows: Leishmania donovani Ubiquitin Activating Enzyme (LdE1). Format: functional. Conditions: 30 µM.

The target of test [3] is AMP-activated protein kinase, AMPK (Homo sapiens) (UniProt P54646+O43741+P54619+Q9UGJ0+Q9Y478+Q13131+Q9UGI9). The test is described as follows: AMP-dependent Kinase enzyme assay. An in vitro enzyme assay that detects ADP turnover that is directly proportional to AMPK activity. This uses naive AMPK that is activated during the assay with MK-8722. Format: functional. Conditions: 30 µM.

The target in test [4] is Sialic acid-binding Ig-like lectin 9 (Homo sapiens) (UniProt Q9Y336). Put plainly: Hs-Siglec9 ALPHAscreen SOP 20170721. The conditions noted are these: 10 µM. (In Alpha technology, singlet oxygen from a donor bead excites a nearby acceptor bead.)
Sialic acid-binding Ig-like lectin 9 (Homo sapiens), sequence (Q9Y336 whole entry): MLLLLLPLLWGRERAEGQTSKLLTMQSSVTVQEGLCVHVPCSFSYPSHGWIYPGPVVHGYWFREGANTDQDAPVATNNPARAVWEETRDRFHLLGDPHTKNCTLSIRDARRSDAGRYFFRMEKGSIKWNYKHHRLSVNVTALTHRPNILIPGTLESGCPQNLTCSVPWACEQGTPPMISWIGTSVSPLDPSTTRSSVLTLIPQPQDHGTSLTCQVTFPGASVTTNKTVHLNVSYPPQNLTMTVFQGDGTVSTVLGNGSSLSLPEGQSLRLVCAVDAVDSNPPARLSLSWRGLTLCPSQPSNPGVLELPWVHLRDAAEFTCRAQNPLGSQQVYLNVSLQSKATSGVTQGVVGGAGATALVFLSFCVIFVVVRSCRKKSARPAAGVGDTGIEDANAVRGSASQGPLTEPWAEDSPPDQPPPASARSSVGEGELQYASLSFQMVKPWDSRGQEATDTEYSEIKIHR
A further test deals with Trypanosoma cruzi. The test is described as follows: Trypanosoma cruzi phosphomannomutase and mannose-1-phosphate guanylyltransferase assay. It is filed as functional. The conditions noted are these: 10 µM.
Test [5] has as its target T2, Arginase-2, mitochondrial (Homo sapiens) (UniProt P78540).
T2 sequence (whole entry): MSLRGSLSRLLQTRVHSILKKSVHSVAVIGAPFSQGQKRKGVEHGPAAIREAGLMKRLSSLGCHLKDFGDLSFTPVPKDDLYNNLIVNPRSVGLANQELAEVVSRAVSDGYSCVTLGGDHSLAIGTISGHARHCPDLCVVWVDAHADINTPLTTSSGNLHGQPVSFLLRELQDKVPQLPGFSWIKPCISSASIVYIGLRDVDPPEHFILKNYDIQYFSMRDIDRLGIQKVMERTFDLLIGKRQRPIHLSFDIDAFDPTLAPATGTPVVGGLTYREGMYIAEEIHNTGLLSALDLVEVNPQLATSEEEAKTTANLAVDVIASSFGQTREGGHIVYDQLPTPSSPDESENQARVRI
Put plainly: in vitro enzyme assay to detect the production of urea directly proportional to the activity of Arginase II. Note: in the data most compounds retested in dose-response had high values. It is filed as functional. The conditions noted are these: 33.3 µM.

Test [6] concerns the target T3, Proteasome subunit beta (Trypanosoma cruzi) (UniProt O96673).
T3 sequence (whole entry): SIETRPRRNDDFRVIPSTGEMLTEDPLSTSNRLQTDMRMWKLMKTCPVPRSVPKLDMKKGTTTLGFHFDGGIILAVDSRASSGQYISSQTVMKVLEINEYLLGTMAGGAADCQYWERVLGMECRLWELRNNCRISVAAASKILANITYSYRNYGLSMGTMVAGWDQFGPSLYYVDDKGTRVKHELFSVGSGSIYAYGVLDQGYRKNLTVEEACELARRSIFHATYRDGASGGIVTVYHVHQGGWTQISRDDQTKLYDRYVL
The test is described as follows: Trypanosoma cruzi proteasome chymotrypsin-like activity (TcProtChymo) assay. Note: in the data most compounds retested in dose-response had high values. It is filed as functional. Conditions: 9.37 µM.

The species named for a further test is Homo sapiens. Put plainly: To identify inhibition of the IFN signalling (Jak-Stat) pathway via expression of an eGFP reporter gene under the control of an IFN-stimulated response element (ISRE) containing MxA promoter. Format: functional. Conditions: 30 µM. For orientation: A reporter such as luciferase makes a cellular process visible.
Test [7] has as its target T4, Tyrosyl-tRNA synthetase, putative (Trypanosoma cruzi (strain CL Brener)) (UniProt Q4DSP6).
T4 sequence (whole entry): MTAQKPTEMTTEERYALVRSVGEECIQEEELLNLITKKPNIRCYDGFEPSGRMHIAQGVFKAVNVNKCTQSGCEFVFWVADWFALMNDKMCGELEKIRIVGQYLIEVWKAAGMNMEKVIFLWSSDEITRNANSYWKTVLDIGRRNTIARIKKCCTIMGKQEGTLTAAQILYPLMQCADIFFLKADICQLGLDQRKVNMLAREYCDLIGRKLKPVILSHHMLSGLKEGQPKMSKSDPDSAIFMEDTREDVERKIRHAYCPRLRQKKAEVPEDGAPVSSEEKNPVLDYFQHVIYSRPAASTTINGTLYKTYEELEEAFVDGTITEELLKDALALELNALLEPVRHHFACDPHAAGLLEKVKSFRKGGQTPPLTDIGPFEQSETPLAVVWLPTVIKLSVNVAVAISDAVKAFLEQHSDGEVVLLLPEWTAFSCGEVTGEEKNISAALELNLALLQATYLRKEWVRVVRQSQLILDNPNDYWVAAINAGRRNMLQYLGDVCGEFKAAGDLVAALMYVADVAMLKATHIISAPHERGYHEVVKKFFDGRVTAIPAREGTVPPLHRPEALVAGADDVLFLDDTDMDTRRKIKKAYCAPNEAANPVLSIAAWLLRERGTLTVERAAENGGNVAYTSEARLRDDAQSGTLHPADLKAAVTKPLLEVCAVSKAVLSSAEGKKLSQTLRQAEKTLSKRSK
Put plainly: Trypanosoma cruzi tyrosyl tRNA synthetase (TcYRS) _High Tyrosine SOP. Note: in the data most compounds retested in dose-response had high values. Conditions: 30 µM. It is filed as functional.

The target in test [8] is T4, Tyrosyl-tRNA synthetase, putative (Trypanosoma cruzi (strain CL Brener)). Put plainly: Trypanosoma cruzi tyrosyl tRNA synthetase (TcYRS) SOP. Conditions: 30 µM. Format: functional.
The target in test [9] is Chromo domain-containing protein 1 (Saccharomyces cerevisiae (strain ATCC 204508 / S288c) (Baker's yeast)) (UniProt P32657). Put plainly: ScCHD-1 Enzyme Inhibition Assay. Note: in the data most compounds retested in dose-response had high values. Format: functional. Conditions: 30 µM.
Chromo domain-containing protein 1 (Saccharomyces cerevisiae (strain ATCC 204508 / S288c) (Baker's yeast)), sequence (P32657 whole entry, the tested form may be a part): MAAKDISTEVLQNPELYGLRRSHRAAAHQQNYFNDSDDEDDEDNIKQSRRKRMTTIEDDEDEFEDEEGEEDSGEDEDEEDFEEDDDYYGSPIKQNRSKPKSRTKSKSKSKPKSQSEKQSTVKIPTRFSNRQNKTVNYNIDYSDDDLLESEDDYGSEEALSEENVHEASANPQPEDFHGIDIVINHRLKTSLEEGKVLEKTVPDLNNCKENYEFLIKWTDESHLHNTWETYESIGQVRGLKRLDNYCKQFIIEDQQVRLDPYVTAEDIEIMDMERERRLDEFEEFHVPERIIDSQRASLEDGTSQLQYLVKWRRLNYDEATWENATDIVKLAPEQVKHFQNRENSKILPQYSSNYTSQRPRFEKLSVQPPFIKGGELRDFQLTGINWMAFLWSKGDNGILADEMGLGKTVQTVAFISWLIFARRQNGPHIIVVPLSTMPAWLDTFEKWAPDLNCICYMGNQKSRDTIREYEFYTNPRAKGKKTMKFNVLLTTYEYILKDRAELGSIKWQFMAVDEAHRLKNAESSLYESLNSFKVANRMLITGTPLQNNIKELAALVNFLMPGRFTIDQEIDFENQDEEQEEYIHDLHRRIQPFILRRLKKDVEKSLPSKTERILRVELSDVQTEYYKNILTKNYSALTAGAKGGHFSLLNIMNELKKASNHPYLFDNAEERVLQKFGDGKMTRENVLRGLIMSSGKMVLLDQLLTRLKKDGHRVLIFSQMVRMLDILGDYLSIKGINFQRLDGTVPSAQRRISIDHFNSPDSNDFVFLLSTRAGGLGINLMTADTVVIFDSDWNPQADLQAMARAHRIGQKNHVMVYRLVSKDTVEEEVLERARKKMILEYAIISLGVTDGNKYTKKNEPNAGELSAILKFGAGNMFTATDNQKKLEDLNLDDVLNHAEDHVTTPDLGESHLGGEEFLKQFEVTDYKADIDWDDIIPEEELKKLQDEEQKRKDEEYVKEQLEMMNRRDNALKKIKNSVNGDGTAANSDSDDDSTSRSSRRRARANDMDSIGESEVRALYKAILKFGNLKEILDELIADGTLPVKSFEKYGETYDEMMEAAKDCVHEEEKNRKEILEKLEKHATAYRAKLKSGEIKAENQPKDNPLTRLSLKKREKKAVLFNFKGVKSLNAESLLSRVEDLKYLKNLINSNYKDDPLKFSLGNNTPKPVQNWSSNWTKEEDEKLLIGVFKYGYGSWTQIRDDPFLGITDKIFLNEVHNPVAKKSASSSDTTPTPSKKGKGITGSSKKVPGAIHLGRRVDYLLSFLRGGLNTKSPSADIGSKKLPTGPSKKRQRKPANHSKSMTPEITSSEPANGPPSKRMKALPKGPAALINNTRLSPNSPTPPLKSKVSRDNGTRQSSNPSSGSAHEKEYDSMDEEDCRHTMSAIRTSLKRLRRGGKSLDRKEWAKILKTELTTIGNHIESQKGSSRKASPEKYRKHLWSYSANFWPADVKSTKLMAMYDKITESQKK

As to `O=C1O[C@@H]2CN(Cc3cccc(F)c3)C[C@@H]2N1CCCN1CCOCC1`, the Percent Effect in [1] is -1.1%; in test [2], 10.7%; in [3] it was 4.3%; in test [4], 9.62%; in the test on Trypanosoma cruzi, 2.82%; in test [5], 12.5%. For the same compound, the Percent Effect in test [6] was 21.3%; in the test filed under Homo sapiens, 9.55%; in test [7], 3.83%; in test [8] it was 21%; in test [9], -10.6%.

Take `Cc1nc(CCC(=O)NC2CCC2)cc(C2CCNCC2)n1`: the Percent Effect in test [1] is -4.77%; in test [2], 26.7%; in [3] it was -4.67%; in test [4], -2.25%; in the test on Trypanosoma cruzi, 6.1%; in [5], -4.43%. In addition, the Percent Effect was 4.67% in test [6]; 3.41% in the test listed under Homo sapiens; 4.25% in [7]; 19.2% in [8]; -7.72% in [9].

Take `CCNC(=O)c1ccc(N2CCCC(c3nccn3C(C)C)C2)nc1` (stereo unspecified): the Percent Effect was -2.94% in test [1]; 8% in test [2]; -3.44% in test [3]; 14.3% in test [4]; 5.16% with Trypanosoma cruzi; 20.3% in test [5]. For the same compound, the Percent Effect in [6] was 11.2%; in the test listed under Homo sapiens, 6.3%; in [7] it was 3.83%; in [8], 11.1%; in test [9], -4.72%.

With `Cc1nn(C)c(C)c1C1CCCN1C(=O)c1ccc(Cl)o1` (stereo unspecified), the Percent Effect in test [1] is -4.75%; in test [2] it was 2.7%; in [3], 0.29%; in [4], -6.5%; with Trypanosoma cruzi, 4.88%; in test [5], -3.33%. Moreover, the Percent Effect was 1.27% in test [6]; 5.89% in the test listed under Homo sapiens; 4.95% in test [7]; -6.1% in test [8]; 1.72% in [9].

Consider `Cc1cccc(CN2C[C@@H]3CN(C(=O)NC(C)C)C[C@@H]3C2=O)c1`, for which the Percent Effect was 0.524% in test [1]; 5.2% in [2]; 3% in [3]; 7.17% in [4]; -1.87% in the test on Trypanosoma cruzi; -35.9% in test [5]. Also, the Percent Effect in test [6] is 11.2%; in the test listed under Homo sapiens it was -7.06%; in test [7], 6.45%; in test [8] it was 13.6%; in test [9], 1%.

Take `Cc1noc(NC(=O)c2ccc(Br)s2)n1`: the Percent Effect in test [1] is 1.05%; in test [2], -5.26%; in test [3], 14.6%; in test [4] it was -3.75%; in the test with Trypanosoma cruzi it was -5.13%; in test [5] it was 3.96%. Also, the Percent Effect was 9.39% in test [6]; 40.2% in the test filed under Homo sapiens; -3.45% in [7]; 1.24% in test [8]; 15.6% in test [9].

With `Cc1nc(C)n(C2CCCN(C(=O)c3ccc(F)cc3F)C2)n1` (stereo unspecified), the Percent Effect in test [1] is -3.45%; in test [2], 0%; in [3], 0.572%; in test [4], -0.68%; in the test with Trypanosoma cruzi, 2.73%; in test [5], 24.6%. The Percent Effect in test [6] is 11.2%; in the test filed under Homo sapiens, -8.13%; in test [7], 9.9%; in test [8], 18.3%; in test [9] it was -7.11%.

Take `Cn1cnc(-c2cc(C(=O)N3CCOCC3)c3ccccn23)c1`: the Percent Effect in test [1] is -2.02%; in [2] it was 10.8%; in test [3] it was 17.9%; in test [4], -4.69%; in the test on Trypanosoma cruzi it was -3.42%; in test [5], 17.5%. Besides, the Percent Effect is 26.6% in [6]; -15.6% in the test filed under Homo sapiens; 3.24% in [7]; 10.3% in test [8]; -3.5% in test [9].

With `Cc1csc(N2CCCN(C(=O)C(C(C)C)n3cncn3)CC2)n1` (stereo unspecified), the Percent Effect was -1.03% in test [1]; 13.5% in test [2]; 0.997% in [3]; -3.98% in test [4]; -5.29% in the test on Trypanosoma cruzi; 3.51% in test [5]. Moreover, the Percent Effect in [6] is 10.9%; in the test listed under Homo sapiens, 19.3%; in test [7] it was 6.93%; in test [8] it was 15.8%; in [9] it was -2.71%.

Regarding `O=C(C[C@@H]1COC[C@H]2CN(Cc3ccc(F)cc3)C[C@@H]12)N1CCOCC1`, the Percent Effect in [1] is -9.06%; in test [2], 17.3%; in test [3] it was -1.45%; in test [4], -0.881%; with Trypanosoma cruzi it was -3.73%; in test [5], -10.4%. The Percent Effect in [6] was 7.58%; in the test listed under Homo sapiens, 7.29%; in [7], -2.12%; in test [8] it was -5.13%; in test [9] it was -10.9%.

As to `CCCc1cc(=O)n(CC(N)=O)c(-n2nc(C)cc2C)n1`, the Percent Effect in test [1] was -1.73%; in test [2] it was 7.79%; in [3], 7.17%; in test [4] it was -1.59%; in the test with Trypanosoma cruzi, 2.46%; in [5], -4.52%. Further, the Percent Effect was 10.1% in [6]; 32% in the test listed under Homo sapiens; 3.17% in test [7]; 11.5% in test [8]; -9.6% in [9].
